Screening data from PubChem.
C2C12 statin = suppressors of statin myotoxicity in C2C12 myotubes, primary screen, cell-based, single point, plate reader. C2C12 myotubes + simvastatin, ATP luminescence, 48 h; scaled: DMSO 0, geranylgeraniol control 100. rescue of ATP level, % at 7.49 µM. hit rate 0.78% among 330,000;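 active means mean ATP rescue above about 67%, or every replicate alone reaching that limit, limit read from the data, passing the limit was not always enough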;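 further: myotubes were challenged with 10 µM simvastatin during compound exposure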
NSD2 HMT inh = NSD2 histone methyltransferase inhibitors, primary screen, biochemical, AlphaScreen, single concentration, set 2 | Histone-lysine N-methyltransferase NSD2 (Homo sapiens), O96028 | NSD2 peptide methylation, 120 min | inhibition, % at 12.5 µM | hit rate 0.54% among 310,000; in the data active means inhibition above about 50%
miR-122 sensor = miR-122 Renilla sensor signal increase in Huh7, primary screen, miR-122 inhibitor project, cell-based, single point, plate reader. Huh7 miR-122 Renilla luciferase sensor, 48 h; neutral wells = 0, positive control = 100. activation (reporter increase), % at 12.5 µM. hit rate 0.3% among 340,000. AID 602342, 2012;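 active means mean replicate activation score at least 90 and every replicate individually at or above 90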;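 further: higher luciferase means less miR-122 activity so hits act as miR-122 inhibitors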
PglD DTNB = C. jejuni PglD acetyltransferase inhibitors, primary screen, biochemical, DTNB colorimetric, single point | hit rate 0.098% among 360,000 | inhibition, % at 12.5 µM | AID 602405, 2012 | purified PglD enzyme, DTNB colorimetric CoA detection | UDP-N-acetylbacillosamine N-acetyltransferase PglD (Campylobacter jejuni); in the data active means inhibition above about 16%, passing the limit was not always enough
Alpha artifact = AlphaScreen signal interference with preloaded methylated product, dose response, artefact control for NSD2 inhibitor project, biochemical, cherry-picked samples. hit rate 9.4% among 1,500. shares compounds with NSD2 HMT inh. AID 1053174, 2014. AlphaScreen artifact counterscreen, preloaded methylated H4 peptide. AC35, µM (titrated, usually from 10 µM), inactives show at the highest dose activity change, negative = signal loss; call rule not given here
* hit, by the source's call; [ ] = dose if it differs, or a comment. Shown are actives, neighbours in structure and some others; about 1.2% of the full set was active somewhere.

Cc1cc2c(OCC(O)CNC3CCCCC3)cccc2[nH]1 (configuration not stated) was read as C2C12 statin 14, NSD2 HMT inh 54*, miR-122 sensor -5 and Alpha artifact -2%.
`Cc1cc(SCC(=O)c2ccc(O)c(O)c2)nc2ccccc12` gave NSD2 HMT inh 67* and Alpha artifact -18%.
`COC(=O)c1cc(NC(=O)Nc2cc(OC)ccc2OC)cc(C(=O)OC)c1` gave C2C12 statin 8, NSD2 HMT inh 120*, miR-122 sensor 2, PglD DTNB 1 and Alpha artifact 3%.
Screening O=C(CCc1nnc(CCCCc2ccccc2)o1)NC1CCCC1 returned C2C12 statin 0, NSD2 HMT inh 83*, miR-122 sensor 8, PglD DTNB 8 and Alpha artifact -5%.
`CN(CCCNC(=O)c1cc2c(Cl)nc3ccccc3c2s1)Cc1ccccc1` gave C2C12 statin 1, NSD2 HMT inh 13, miR-122 sensor 4 and PglD DTNB 4.
`COc1ccccc1CNC(=O)C(NC(=O)Nc1ccccc1)C(C)C` (configuration not stated) gave C2C12 statin 42, NSD2 HMT inh 106*, PglD DTNB -3 and Alpha artifact -4%.
O=C(C[C@H]1CC[C@@H](NC(=O)Cc2ccccn2)[C@@H](CO)O1)NCCc1ccncc1 was read as C2C12 statin -8, miR-122 sensor -3[16.7 µM] and PglD DTNB 2.
For CCOC(=O)C1CCN(c2nc(N)c3c(N)nc(SCC(=O)O)cc3c2C#N)CC1 the results were C2C12 statin 40, NSD2 HMT inh 101*, miR-122 sensor -2, PglD DTNB -3 and Alpha artifact -6%.
O=c1[nH]c(CN2CCCCC2)ccc1O was read as NSD2 HMT inh 65* and Alpha artifact 1%.
Screening Cc1nc2c(=O)[nH]c(=S)[nH]c2[nH]c1=O returned C2C12 statin -3, NSD2 HMT inh 84*, PglD DTNB 7 and Alpha artifact -2%.
CC=Cc1ccc2n(c1=O)C[C@H]1[C@H](CO)[C@@H](C(=O)OC)N(C(C)=O)[C@@H]21 (mixture of isomers) was read as C2C12 statin -10 and PglD DTNB -2.
`CC1Cc2ccccc2N1C(=O)COc1cccc(-n2cnnn2)c1` (configuration not stated) gave C2C12 statin 2, NSD2 HMT inh 130*, miR-122 sensor 0, PglD DTNB 4 and Alpha artifact -2%.
`CNCCCOc1cccc(Oc2ccccc2)c1` gave NSD2 HMT inh 127* and Alpha artifact 0%.
For O=C(O)c1cccc(-n2cccc2/C=C\[N+](=O)[O-])c1 the results were NSD2 HMT inh 69* and Alpha artifact -2%.
O=C(CSc1nc(-c2ccccc2)c(-c2ccccc2)o1)Nc1nnc(-c2ccccc2)s1 was read as C2C12 statin 9, NSD2 HMT inh 76*, miR-122 sensor -8, PglD DTNB -3 and Alpha artifact 2%.
CC(=O)Nc1ccc(NCc2ccc(C)s2)cc1 was read as C2C12 statin -1, NSD2 HMT inh 56*, miR-122 sensor -5, PglD DTNB -3 and Alpha artifact -3%.
Screening COc1cccc(C(=O)N2C[C@H]3[C@@H](c4ccccc42)[C@@H](CO)N3C(=O)c2ccccc2)c1 returned C2C12 statin -11, miR-122 sensor 70[16.7 µM] and PglD DTNB -3.
Screening Cc1cccc(C)c1NC(=S)N(CCCN1CCN(C)CC1)Cc1cccs1 returned NSD2 HMT inh 75* and Alpha artifact -7%.
For COCC(=O)N1C[C@H](C)[C@@H](OC)CN(C)C(=O)c2cc(NC(=O)c3cc(C)on3)ccc2OC[C@@H]1C the results were C2C12 statin 9 and PglD DTNB 0.
COc1ccc2c(c1)Cc1sc(NC(=O)c3cccnc3)nc1-2 was read as NSD2 HMT inh 52* and Alpha artifact 0%.
